{"source": "PubChem BioAssay (EPA / NIEHS)", "note": "Several values for one entry are separate records, joined by “and”; a condition that tells them apart may be missing. Equal values may be shown once. Some compounds were tested as several samples or in several runs, with calls that do not always agree. Activity calls are given as the source filed them. The calls were made as follows: active = hit-call score of the fitted dose curve at least 0.9, where 1 is the maximum; inactive = score below 0.9.", "data": [{"read-out": "Cyclin D1 (CCND1), CCND1 (gene 595)", "assay": "LTEA_HepaRG_CCND1: Life Technologies and Expression Analysis (LTEA) Assay for Cyclin D1 (CCND1) using HepaRG (AID 2283451);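 as to AC50: TaqMan qRT-PCR transcript level normalised to ACTB GAPDH and POLR2A housekeeping genes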", "conditions": "mRNA level, 48 h; actives raise or lower the signal", "experimental": "(§1) LTEA_HepaRG is a cell based, multiplexed-readout assay that uses HepaRG, a human liver cell line, with measurements taken at 48 hours after chemical dosing on a 96-well plate.LTEA_HepaRG_CCND1 is one of 102 assay component(s) measured in the LTEA HepaRG cell culture assay. It is a marker of Cell proliferation, survival, death.Data from the assay component LTEA_HepaRG_CCND1 was analyzed into 1 endpoint. This assay endpoint, LTEA_HepaRG_CCND1, was analyzed with bidirectional fitting relative to DMSO as the negative control and baseline of activity. Using a type of inducible reporter, measures of mRNA induction for gain or loss-of-signal activity can be used to understand regulation of transcription factor activity. To generalize the intended target to other relatable targets, this assay endpoint is annotated to the cell cycle intended target family, where the subfamily is Cell proliferation, survival, death.\n(§2) A total of 1060 chemcials from the ToxCast library were tested in eight-point concentration-response experiments. Cell culture and cytotoxicity assays were conducted at Thermo Fisher Scientific's Custom Services facility (Madison, WI). A single lot of human HepaRG cells (Thermo Fisher Scientific, Frederick, MD) was used for the cell culture experiments. 96-well format collagen type I coated plates of human HepaRG cells were prepared using established methods. Briefly, cryopreserved HepaRG cells were thawed, plated at a density of approximately 100,000 cells/well in HepaRG Thaw, Plate, and General Purpose media (HPRG770, Thermo Fisher Scientific), and incubated for 48 hours. 0.5% DMSO was selected as vehicle control to balance the requisite need of DMSO in HepaRG cultures to maintain differentiation (for example, baseline metabolism, proportions of hepatocytes vs. cholangiocytes), while enabling further hepatic receptor pathway activation (for example, PXR and CAR) in response to chemical exposure. 48 hours after plating, the culture medium was replaced with HepaRG Serum-Free Incudtion Media. Cells were exposed to each test chemical in duplicate and maintained in CO2 incubators for another 48 hours. Chemical plates were thawed to room temperature and 200x concentrations of treatment groups were prepared. 8-point conentration-reponse curves were made with the highest exposure at 100 uM, followed by half-log dilutions, all in 0.5% DMSO. Each test plate contained variouse controls, induction positive controls (1mM phenobarbital), cytotoxicity positive controls ([…] aflatoxin B1), vehicle controls (0.5% DMSO), and total lysis controls (0.5% DMSO). Cell morphology images were taken using an Essen IncuCyte FLR automated microscope, with six 96-well plates imaged in about 24 minutes. Images were captured and exported and JPEG files. Spent culture media was transfered to black-well plates for the LDH assay, and remaining media was sorted at -80 C for later use. Cells were treated with RLT buffer and frozen until shipped for gene expression analysis. Total RNA was isolated from the cell suspension in 75 uL of Buffer RLT (Qiagen, Germantown, MD 20874) by Quintiles/Expression Analysis (Durham, NC) using a custom isolation procedure. Total RNA from each plate well was transferred to a preamplification plate. Fluidigm's 96.96 Dynamic ArrayTM (Fluidigm, Amsterdam, the Netherlands) technology was used for gene expression analyses by quantitative reverse transcription polymerase chain reaction (qRT-PCR, performed by Quintiles/Expression Analysis, Durham, NC)89. Standard TaqManTM Assays (Applied Biosystems/ThermoFisher Scientific, Foster City, CA) were used to assess the expression of 93 genes selected based on their selectivity and sensitivity to important hepatic receptors known to be modulated by environmental chemicals; importance in human hepatocyte functionality; and hepatotoxicity. […]", "values": [{"smiles": "C#C[C@]1(O)CC[C@H]2[C@@H]3CCc4cc(O)ccc4[C@H]3CC[C@@]21C", "outcome": "inactive"}, {"smiles": "COC(=O)c1ccc(C(=O)OC)cc1", "outcome": "inactive"}, {"smiles": "C[C@]12CC[C@@H]3c4ccc(O)cc4CC[C@H]3[C@@H]1CC[C@@H]2O", "outcome": "inactive"}, {"smiles": "O=C(c1ccc(OCCN2CCCCC2)cc1)c1c(-c2ccc(O)cc2)sc2cc(O)ccc12", "AC50": "96.1 µM (active)"}, {"smiles": "CCCCOCCOCCO", "outcome": "inactive"}, {"smiles": "CC/C(=C(\\c1ccccc1)c1ccc(OCCN(C)C)cc1)c1ccccc1", "AC50": "28.1 µM (active) and 38.6 µM (active)"}, {"smiles": "C=C(C)C(N)=O", "outcome": "inactive"}]}, {"read-out": "catalase (CAT), CAT (gene 847)", "assay": "LTEA_HepaRG_CAT: Life Technologies and Expression Analysis (LTEA) Assay for catalase (CAT) using HepaRG (AID 2283452)", "conditions": "mRNA level, 48 h; actives raise or lower the signal", "procedure,_shortened": "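HepaRG cells in serum-free induction medium, 0.5% DMSO vehicle, exposed 48 h in duplicate over 8 half-log concentrations from 100 uM. CAT mRNA measured by qRT-PCR, normalized to ACTB, GAPDH, POLR2A; bidirectional fit versus DMSO.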", "values": [{"smiles": "C#C[C@]1(O)CC[C@H]2[C@@H]3CCc4cc(O)ccc4[C@H]3CC[C@@]21C", "outcome": "inactive"}, {"smiles": "COC(=O)c1ccc(C(=O)OC)cc1", "outcome": "inactive"}, {"smiles": "C[C@]12CC[C@@H]3c4ccc(O)cc4CC[C@H]3[C@@H]1CC[C@@H]2O", "outcome": "inactive"}, {"smiles": "O=C(c1ccc(OCCN2CCCCC2)cc1)c1c(-c2ccc(O)cc2)sc2cc(O)ccc12", "AC50": "50 µM (active)"}, {"smiles": "CCCCOCCOCCO", "outcome": "inactive"}, {"smiles": "CC/C(=C(\\c1ccccc1)c1ccc(OCCN(C)C)cc1)c1ccccc1", "AC50": "51.7 µM (active)", "outcome": "inactive"}, {"smiles": "C=C(C)C(N)=O", "outcome": "inactive"}]}, {"read-out": "flavin-containing dimethylaniline monooxygenases 3 (FMO3), FMO3 (gene 2328)", "assay": "LTEA_HepaRG_FMO3: Life Technologies and Expression Analysis (LTEA) Assay for flavin-containing dimethylaniline monooxygenases 3 (FMO3) using HepaRG (AID 2283453)", "conditions": "mRNA level, 48 h; actives raise or lower the signal", "procedure,_shortened": "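Eight-point concentration-response in serum-free HepaRG cultures (top 100 uM, 0.5% DMSO, 48 h). Read-out: FMO3 mRNA level normalized to three endogenous control genes, fitted bidirectionally versus vehicle.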", "values": [{"smiles": "C#C[C@]1(O)CC[C@H]2[C@@H]3CCc4cc(O)ccc4[C@H]3CC[C@@]21C", "outcome": "inactive"}, {"smiles": "COC(=O)c1ccc(C(=O)OC)cc1", "outcome": "inactive"}, {"smiles": "C[C@]12CC[C@@H]3c4ccc(O)cc4CC[C@H]3[C@@H]1CC[C@@H]2O", "outcome": "inactive"}, {"smiles": "O=C(c1ccc(OCCN2CCCCC2)cc1)c1c(-c2ccc(O)cc2)sc2cc(O)ccc12", "AC50": "72.3 µM (active)"}, {"smiles": "CCCCOCCOCCO", "outcome": "inactive"}, {"smiles": "CC/C(=C(\\c1ccccc1)c1ccc(OCCN(C)C)cc1)c1ccccc1", "AC50": "27.9 µM (active) and 33.7 µM (active)"}, {"smiles": "C=C(C)C(N)=O", "outcome": "inactive"}]}, {"read-out": "Cytochrome P450 (CYP1A1), CYP1A1 (gene 1543)", "assay": "LTEA_HepaRG_CYP1A1: Life Technologies and Expression Analysis (LTEA) Assay for Cytochrome P450 (CYP1A1) using HepaRG (AID 2283454)", "conditions": "mRNA level, 48 h; actives raise or lower the signal", "experimental": "as §1, with “plate.LTEA_HepaRG_CYP1A1” for “plate.LTEA_HepaRG_CCND1”, “NR mediated metabolism.Data” for “Cell proliferation, survival, death.Data”, “LTEA_HepaRG_CYP1A1” for “LTEA_HepaRG_CCND1”, “LTEA_HepaRG_CYP1A1,” for “LTEA_HepaRG_CCND1,”, “cyp” for “cell cycle”, “xenobiotic metabolism.” for “Cell proliferation, survival, death.”\nas §2", "values": [{"smiles": "C#C[C@]1(O)CC[C@H]2[C@@H]3CCc4cc(O)ccc4[C@H]3CC[C@@]21C", "outcome": "inactive"}, {"smiles": "COC(=O)c1ccc(C(=O)OC)cc1", "AC50": "65.1 µM (active)"}, {"smiles": "C[C@]12CC[C@@H]3c4ccc(O)cc4CC[C@H]3[C@@H]1CC[C@@H]2O", "AC50": "66.1 µM (active)"}, {"smiles": "O=C(c1ccc(OCCN2CCCCC2)cc1)c1c(-c2ccc(O)cc2)sc2cc(O)ccc12", "outcome": "inactive"}, {"smiles": "CCCCOCCOCCO", "AC50": "50 µM (active)"}, {"smiles": "CC/C(=C(\\c1ccccc1)c1ccc(OCCN(C)C)cc1)c1ccccc1", "AC50": "26.8 µM (active) and 68.3 µM (active)"}, {"smiles": "C=C(C)C(N)=O", "AC50": "50 µM (active)"}]}]}
